We go through 22 compounds from PubChem BioAssay.

In general, inhibition refers to the percentage by which the read-out fell short of the control.

Molecules are shown by their SMILES. Values without a mark were called inactive. The rule behind the calls is not given here.

The target in this experiment is Pantothenate synthetase (Mycobacterium tuberculosis (strain ATCC 25618 / H37Rv)) (UniProt P9WIL5). Description: Recombinant Mtb pantothenate synthetase (PanC) inhibitors, coupled enzyme, confirmatory (AID 375).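 Note: 0% = full reaction with vehicle and 100% = no enzyme background.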 To be noted: coupled enzyme assay; at 10 µM, active compounds read high.
Chain of Pantothenate synthetase (Mycobacterium tuberculosis (strain ATCC 25618 / H37Rv)) (P9WIL5 whole entry, looked up): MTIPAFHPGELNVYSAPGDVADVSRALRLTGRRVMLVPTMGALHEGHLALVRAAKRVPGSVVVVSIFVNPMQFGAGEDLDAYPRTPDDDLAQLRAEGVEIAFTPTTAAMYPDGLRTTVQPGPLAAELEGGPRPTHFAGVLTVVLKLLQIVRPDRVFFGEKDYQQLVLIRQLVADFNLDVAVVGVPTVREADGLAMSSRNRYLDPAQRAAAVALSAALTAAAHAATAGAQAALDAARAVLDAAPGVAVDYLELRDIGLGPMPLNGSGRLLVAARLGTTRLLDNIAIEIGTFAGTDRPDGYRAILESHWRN
Consider `O=C(O)CCCc1nc(-c2ccccc2)no1`, for which the inhibition was 0%.
Under `CCN(CCCNC(=O)CCNC(=O)Cn1ccc2ccccc2c1=O)c1ccccc1` stands 1%.
Under `Cc1ccc(C(=O)NC(Cc2c[nH]c3ccccc23)C(=O)O)o1` (configuration not stated) stands 0%; under `CN1CC=C2C(C#N)=C(N)C(C#N)(C#N)C(Cc3ccccc3)C2C1` (configuration not stated), 0%; under `CC(=O)NC(C)c1nc2ccccc2n1C(C)C` (configuration not stated), 6%.
Next, `COc1ccc(COC(=O)c2n[nH]c3ccccc23)cc1F`: 0%; `Cc1occc1C(=O)N1CCN(c2ncccn2)CC1`: 6%; `CCCCC(=O)O[C@]1(C(=O)CO)CC[C@H]2[C@@H]3CCC4=CC(=O)CC[C@]4(C)[C@H]3[C@@H](O)C[C@@]21C`: 10%.
As for `CCOc1ccc2nc(NC(=O)C3CCCN(S(=O)(=O)c4c(C)noc4C)C3)sc2c1` (configuration not stated), the inhibition is 0%.
Under `O=C(OC1CCOC1=O)c1ccc2ccccc2n1` (configuration not stated) stands 4%; under `COc1ccc(-c2nc(C#N)c(N3CCOCC3)o2)cc1OC`, 0%.
For the compound `COc1ccccc1-c1ccc(Nc2cccc(C(C)=O)c2)nn1`, the inhibition is 0%.
Under `COc1ccc(Cl)cc1C(=O)NCCc1ccc(S(=O)(=O)NC(=O)NC2CCCCC2)cc1` stands 0%; under `Cn1c(=O)[nH]c(=O)c2c1ncn2CCN1CCOCC1`, 0%; under `CN(c1ccccc1)S(=O)(=O)c1ccc(C(=O)OCC(=O)NCc2ccco2)cc1`, 5%.
Under `CCOC(=O)N1CCC(NC(=O)c2ccc3c(c2)sc2nc(-c4cccc(OC)c4)cn23)CC1` stands 0%.
Under `O=C(CSc1nccn1-c1cccc(Cl)c1)NC1CCCC1` stands 0%; under `COc1cccc(NC(=O)CC2SC(=Nc3ccccc3)NC2=O)c1` (configuration not stated), 0%.
As to `CN(C)CCOC(C)(c1ccccc1)c1ccccn1` (configuration not stated), the inhibition is 0%.
On to `O=C(Nc1ccc(S(=O)(=O)N2CCc3ccccc32)cc1)c1ccc2c(c1)OCO2`, for which the inhibition is 0%.
Regarding `COCCOC(=O)C1=C(C)N=c2s/c(=C\c3cccs3)c(=O)n2C1c1cccs1` (configuration not stated), the inhibition was 1%.
Under `COc1ccc(Br)cc1C(=O)Nc1nnn(C)n1` stands 0%.
